Results on 16 compounds are retold here after PubChem BioAssay (NCI).

Compounds without any hit were thinned out: in the full panel of roughly 79,000, 15% have a hit. The source made the active and inactive calls. No stated cut-off is given here; in the data, active means growth inhibition above about 70%; inactive means the rest.

A short description of this assay: NCI Yeast Anticancer Drug Screen. Data for the rad50 strain (AID 155).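 Further: 0% = growth of vehicle-only cultures of the same strain.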 As to conditions: S. cerevisiae rad50 strain growth inhibition; at 50.0 µM; stronger effect = higher value. Summed up: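 DNA repair mutant yeast, compound exposure, growth read-out; inhibition is taken relative to vehicle.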
With `CCOC(=O)Cn1c(=O)c2nc(SC)sc2n(-c2ccccc2)c1=O`, the growth inhibition was -19.9% (inactive). Then `Nc1c(I)cc([N+](=O)[O-])cc1I`, with 32.8% (inactive). On to `COc1ccc(-c2nc3ccccc3[nH]2)cc1`, for which the growth inhibition is 16.4% (inactive). For `O=C(Nc1ccc(S(=O)(=O)/N=c2\ncccn2C(=O)C(C(F)(F)F)C(F)(F)F)cc1)C(C(F)(F)F)C(F)(F)F` the value was -5% (inactive); for `CCOC(=O)C1=CNC(C(=O)OCC)C1c1cccn1-c1ccc(Cl)cc1[N+](=O)[O-]` (stereo unspecified), 8.6% (inactive); for `COC(=O)CC(c1ccc2c(c1)OCO2)N1CCOCC1` (stereo unspecified), -6.3% (inactive). For `CC1=C2CCCCC2(C)C=C(C(=O)O)C1=O` (stereo unspecified) the value was 22.2% (inactive). For `CC(=O)c1cc2c(cc1C)C(C)(C)CCC2` the value was 8.45% (inactive); for `O=C(Nc1ccc(Cl)cc1)Nc1nnc2nc(CC(=O)c3ccccc3)c(=O)[nH]n12`, 15.7% (inactive). With `O=C(OC1(c2ccccc2)OC(=O)c2ccccc21)c1ccccc1C(=O)c1ccccc1` (stereo unspecified), the growth inhibition was -6.65% (inactive). Turning to `CCCCCCC(=O)/C=C/c1ccccc1OCOC`, the growth inhibition was -3.35% (inactive). Then `CSC1(SC2=NCCN2)SC2(NCCN2)S1`, with 1.75% (inactive); and `O=C1OC(c2ccccc2)=CC1(Cc1ccccc1)Cc1ccccc1`, with 0.2% (inactive).

In the case of `O=S(=O)(Nc1ccccc1C(O)c1ccccc1)c1ccccc1` (stereo unspecified), the growth inhibition was 35.5% (inactive). As for `O=C(Nc1ccccc1Cl)c1ccc(F)cc1`, the growth inhibition was -2.25% (inactive). In the case of `S=C(NC1CCCCC1)N1CCC(CCCC2CCN(C(=S)NC3CCCCC3)CC2)CC1`, the growth inhibition is -42.8% (inactive).
